The nature of experiment [1]: NCI Yeast Anticancer Drug Screen. Data for the rad50 strain (AID 155).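 Further: 0% = growth of vehicle-only cultures of the same strain.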 As to conditions: S. cerevisiae rad50 strain growth inhibition, stronger effect = higher value. The method in brief:
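Relative growth inhibition (compound vs vehicle) was measured in yeast with a defined repair-gene alteration.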

A short description of experiment [2]: NCI Yeast Anticancer Drug Screen. Data for the mec2-1 strain (AID 157). To be noted: S. cerevisiae mec2-1 strain, stronger effect = higher value. The method, boiled down: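 Mutant yeast (mec2-1) grown with compound; growth inhibition relative to vehicle control reported.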
Experiment [3] is described as follows: NCI Yeast Anticancer Drug Screen. Data for the sgs1 mgt1 strain (AID 161).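 Further: 0% = growth of cultures given vehicle only.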 As to conditions: S. cerevisiae sgs1 mgt1 strain, stronger effect = higher value. The method, boiled down: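 Growth of a repair-deficient yeast mutant was monitored after compound treatment and expressed as inhibition relative to vehicle-treated cultures.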
The nature of experiment [4]: NCI Yeast Anticancer Drug Screen. Data for the cln2 rad14 strain (AID 165).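 Further: 0% = growth equal to vehicle treated cultures.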 As to conditions: S. cerevisiae cln2 rad14 strain, stronger effect = higher value. The method in brief:
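Readout is yeast growth inhibition versus vehicle-treated controls, using a strain with cln2 and rad14 alterations exposed to compound.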

Experiment [5] can be described thus: NCI Yeast Anticancer Drug Screen. Data for the bub3 strain (AID 167). As to conditions: S. cerevisiae bub3 mutant strain, stronger effect = higher value. The method, boiled down:
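Screening used yeast with an engineered genetic alteration affecting cell cycle control. Compound-exposed cultures were compared with vehicle cultures, and reduced growth was taken as inhibition.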

The nature of experiment [6]: NCI Yeast Anticancer Drug Screen. Data for the mlh1 rad18 strain (AID 175). As to conditions: S. cerevisiae mlh1 rad18 strain growth inhibition, stronger effect = higher value. The method in brief:
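Genetically defined yeast (DNA repair-deficient) exposed to compounds; growth inhibition determined relative to vehicle.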

The mark [7] stands for this setting: at 5.0 µM (retest, dose inferred, filed as 0.5).
Setting [8] is: at 50.0 µM (retest, dose inferred, filed as 5.0).

“And” between values parts separate entries of the source, which are not always exact repeats. Identical values can stand only once. About 79,000 compounds went through this panel and 15% of them were active in at least one assay; those are over-represented in the sample as a whole. Some structures have more than one record in an assay (separate samples or runs), and their calls can disagree. The source made the active and inactive calls. No stated cut-off is given here; in the data, active means growth inhibition above about 70%; inactive means the rest.

For the compound `CCOC(CN=c1nc(N(C)C)ss1)OCC`, the growth inhibition in experiment [1] (setting [7]) was 1% (inactive); in experiment [1] (setting [8]), -20% (inactive); in experiment [1] (at 50.0 µM) it was 2.75% (inactive); in experiment [2] (setting [7]) it was -9% (inactive); in experiment [2] (setting [8]) it was -12% (inactive); in experiment [2] (at 50.0 µM) it was -8% (inactive). Besides, the growth inhibition was 11% (inactive) in experiment [3] (setting [7]); -19% (inactive) in experiment [3] (setting [8]); -3.95% (inactive) in experiment [3] (at 50.0 µM); -22% (inactive) in experiment [4] (setting [7]); -24% (inactive) in experiment [4] (setting [8]); 7.85% (inactive) in experiment [4] (at 50.0 µM). The growth inhibition in experiment [5] (setting [7]) was -1% (inactive); in experiment [5] (setting [8]), -9% (inactive); in experiment [5] (at 50.0 µM) it was 43.4% (inactive); in experiment [6] (setting [7]), -5% (inactive); in experiment [6] (setting [8]) it was -7% (inactive); in experiment [6] (at 50.0 µM), -15.3% (inactive).

With `Nc1nc(=S)c2ncn(C3OC(CO)C(O)C3O)c2[nH]1` (centres undefined), the growth inhibition in experiment [1] (setting [7]) was 79% (active); in experiment [1] (setting [8]) it was 5% (inactive); in experiment [1] (at 50.0 µM), 12.5% (inactive) and 38.5% (inactive); in experiment [2] (setting [7]), 97% (active); in experiment [2] (setting [8]) it was 6% (inactive); in experiment [2] (at 50.0 µM) it was 0.4% (inactive) and 92.5% (active). Besides, the growth inhibition in experiment [3] (setting [7]) is 66% (inactive); in experiment [3] (setting [8]), 26% (inactive); in experiment [3] (at 50.0 µM) it was -3.7% (inactive) and -8.45% (inactive); in experiment [4] (setting [7]) it was 49% (inactive); in experiment [4] (setting [8]) it was 9% (inactive); in experiment [4] (at 50.0 µM), 4.9% (inactive) and 96.8% (active). Besides, the growth inhibition in experiment [5] (setting [7]) is 99% (active); in experiment [5] (setting [8]), 14% (inactive); in experiment [5] (at 50.0 µM), -4.2% (inactive) and 98% (active); in experiment [6] (setting [7]), 94% (active); in experiment [6] (setting [8]), 52% (inactive); in experiment [6] (at 50.0 µM), -11.9% (inactive) and 97.5% (active).

For the compound `O=C1C=C(c2c(O)ccc3ccccc23)c2ccccc2C1=O`, the growth inhibition in experiment [1] (setting [7]) is 48% (inactive) and 29% (inactive); in experiment [1] (setting [8]) it was 98% (active); in experiment [1] (at 50.0 µM) it was 98.9% (active) and 85.8% (active); in experiment [2] (setting [7]), 73% (active) and 21% (inactive); in experiment [2] (setting [8]), 99% (active) and 98% (active); in experiment [2] (at 50.0 µM), 98.8% (active) and 85% (active). For the same compound, the growth inhibition is 80% (active) and 40% (inactive) in experiment [3] (setting [7]); 98% (active) in experiment [3] (setting [8]); 84.8% (active) and 89.8% (active) in experiment [3] (at 50.0 µM); 59% (inactive) and 36% (inactive) in experiment [4] (setting [7]); 99% (active) and 98% (active) in experiment [4] (setting [8]); 98.7% (active) and 89.3% (active) in experiment [4] (at 50.0 µM). In addition, the growth inhibition was 46% (inactive) and 40% (inactive) in experiment [5] (setting [7]); 99% (active) and 97% (active) in experiment [5] (setting [8]); 98.7% (active) and 90.3% (active) in experiment [5] (at 50.0 µM); 94% (active) and 73% (active) in experiment [6] (setting [7]); 98% (active) and 97% (active) in experiment [6] (setting [8]); 98.7% (active) and 90.2% (active) in experiment [6] (at 50.0 µM).

With `O=C1C=CC(=O)c2c1ccc1c3ccccc3n(Cc3ccccc3)c21`, the growth inhibition is 27% (inactive) in experiment [1] (setting [7]); 84% (active) in experiment [1] (setting [8]); 73% (active) in experiment [1] (at 50.0 µM); 38% (inactive) in experiment [2] (setting [7]); 90% (active) in experiment [2] (setting [8]); 71.2% (active) in experiment [2] (at 50.0 µM). Also, the growth inhibition in experiment [3] (setting [7]) is 41% (inactive); in experiment [3] (setting [8]), 90% (active); in experiment [3] (at 50.0 µM), 59% (inactive); in experiment [4] (setting [7]) it was 19% (inactive); in experiment [4] (setting [8]) it was 49% (inactive); in experiment [4] (at 50.0 µM) it was 38% (inactive). In addition, the growth inhibition was 52% (inactive) in experiment [5] (setting [7]); 92% (active) in experiment [5] (setting [8]); 76% (active) in experiment [5] (at 50.0 µM); 47% (inactive) in experiment [6] (setting [7]); 90% (active) in experiment [6] (setting [8]); 25.1% (inactive) in experiment [6] (at 50.0 µM).

For `CCCCCCCCOC(=O)c1cc(O)c(O)c(O)c1`, the growth inhibition in experiment [1] (setting [7]) was 49% (inactive); in experiment [1] (setting [8]), 64% (inactive); in experiment [1] (at 50.0 µM) it was 89.2% (active); in experiment [2] (setting [7]), 46% (inactive); in experiment [2] (setting [8]) it was 68% (inactive); in experiment [2] (at 50.0 µM), 91.7% (active). The growth inhibition is 59% (inactive) in experiment [3] (setting [7]); 98% (active) in experiment [3] (setting [8]); 93% (active) in experiment [3] (at 50.0 µM); 48% (inactive) in experiment [4] (setting [7]); 98% (active) in experiment [4] (setting [8]); 90% (active) in experiment [4] (at 50.0 µM). In addition, the growth inhibition in experiment [5] (setting [7]) was 70% (active); in experiment [5] (setting [8]), 97% (active); in experiment [5] (at 50.0 µM), 89.8% (active); in experiment [6] (setting [7]), 44% (inactive); in experiment [6] (setting [8]), 59% (inactive); in experiment [6] (at 50.0 µM), 89.2% (active).

As to `Cn1c2nc3ccccc3c-2cc2ccccc21`, the growth inhibition in experiment [1] (setting [7]) is 44% (inactive); in experiment [1] (setting [8]), 85% (active); in experiment [1] (at 50.0 µM) it was 84% (active) and 85.2% (active); in experiment [2] (setting [7]), 27% (inactive); in experiment [2] (setting [8]), 75% (active); in experiment [2] (at 50.0 µM), 77.8% (active) and 71.2% (active). Besides, the growth inhibition was 38% (inactive) in experiment [3] (setting [7]); 83% (active) in experiment [3] (setting [8]); 70% (inactive) and 68.5% (inactive) in experiment [3] (at 50.0 µM); 41% (inactive) in experiment [4] (setting [7]); 74% (active) in experiment [4] (setting [8]); 60.5% (inactive) and 59.4% (inactive) in experiment [4] (at 50.0 µM). The growth inhibition was 30% (inactive) in experiment [5] (setting [7]); 83% (active) in experiment [5] (setting [8]); 70.8% (active) and 68.2% (inactive) in experiment [5] (at 50.0 µM); 48% (inactive) in experiment [6] (setting [7]); 83% (active) in experiment [6] (setting [8]); 76.7% (active) and 72.6% (active) in experiment [6] (at 50.0 µM).

For the compound `COc1c(O)cc2oc3cc(O)c(CC=C(C)C)c(O)c3c(=O)c2c1CC=C(C)C`, the growth inhibition is 98% (active) in experiment [1] (setting [7]); 89% (active) in experiment [1] (setting [8]); 86.8% (active) and 87.2% (active) in experiment [1] (at 50.0 µM); 99% (active) in experiment [2] (setting [7]); 91% (active) and 93% (active) in experiment [2] (setting [8]); 89.2% (active) and 90% (active) in experiment [2] (at 50.0 µM). Further, the growth inhibition in experiment [3] (setting [7]) is 99% (active); in experiment [3] (setting [8]) it was 89% (active); in experiment [3] (at 50.0 µM), 90.3% (active) and 89.4% (active); in experiment [4] (setting [7]) it was 51% (inactive) and 42% (inactive); in experiment [4] (setting [8]) it was 83% (active) and 86% (active); in experiment [4] (at 50.0 µM), 85.2% (active) and 86.2% (active). Further, the growth inhibition was 98% (active) in experiment [5] (setting [7]); 87% (active) and 86% (active) in experiment [5] (setting [8]); 86.1% (active) and 87% (active) in experiment [5] (at 50.0 µM); 99% (active) and 98% (active) in experiment [6] (setting [7]); 81% (active) and 87% (active) in experiment [6] (setting [8]); 87.2% (active) in experiment [6] (at 50.0 µM).

Turning to `O=S(=O)(c1ccc(F)cc1)c1ccc(F)cc1`, the growth inhibition in experiment [1] (setting [7]) is -4% (inactive); in experiment [1] (setting [8]), -4% (inactive); in experiment [1] (at 50.0 µM), -4.4% (inactive) and 11.7% (inactive); in experiment [2] (setting [7]), 10% (inactive); in experiment [2] (setting [8]) it was 19% (inactive); in experiment [2] (at 50.0 µM), -35.6% (inactive) and -12.2% (inactive). The growth inhibition in experiment [3] (setting [7]) is -6% (inactive); in experiment [3] (setting [8]), -1% (inactive); in experiment [3] (at 50.0 µM), -3.8% (inactive) and -3.55% (inactive); in experiment [4] (setting [7]), -5% (inactive); in experiment [4] (setting [8]), -7% (inactive); in experiment [4] (at 50.0 µM) it was 3.2% (inactive) and 47.4% (inactive). For the same compound, the growth inhibition was -1% (inactive) in experiment [5] (setting [7]); 0% (inactive) in experiment [5] (setting [8]); -4.15% (inactive) and 19.1% (inactive) in experiment [5] (at 50.0 µM); 3% (inactive) in experiment [6] (setting [7]); 10% (inactive) in experiment [6] (setting [8]); 6.7% (inactive) and 35.2% (inactive) in experiment [6] (at 50.0 µM).

The record behind these values is PubChem BioAssay (NCI).
